Nrf2 block: Nrf2 pathway inhibition; A549 ARE-Fluc reporter, luciferase luminescence, 18-24 h; Potency, µM (titrated, usually from 46 µM), for inactives: at the highest dose activity change, negative = inhibition, most hits filed as inhibitors; 360,000 compounds, 2.1% hits; AID 504444; also: % is scaled to controls: 0 for no effect and ±100 for the full control effect; nearly all actives have a fitted effect of over 60% in size
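A549 ARE_Fluc cells (5000/well, 5% FBS OPTI-MEM) pre-incubated 2 h, then treated with compounds 18-24 h at 37C/5% CO2 in concentration-response. CellTiter-Fluor viability read first; BugLite luciferase luminescence after 15 min at room temperature gives Nrf2 activity.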
A549 viability: counter-screen for Nrf2 inhibitors: cytotoxicity in A549 cells | A549 ARE-Fluc cells, CellTiter-Fluor viability, 18-24 h | Potency, µM (doses to about 46 µM), inactives show at the top dose activity change, negative = cytotoxicity, actives largely listed as inhibitors | 390,000 compounds, 0.16% hits | AID 504648; also: % is scaled to controls: 0 for no effect and ±100 for the full control effect
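A549 ARE_Fluc cells in 5% FBS OPTI-MEM were exposed to compounds in concentration-response for 18-24 h at 37 deg C. Viability was read by CellTiter-Fluor fluorescence (Ex 405/Em 525) after 30 min, before the luciferase read.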
Nrf2 activator: activators of Nrf2 (ARE) signaling; AREc32 ARE-luciferase reporter (MCF7-derived line), luminescence, 24 h; 410,000 compounds, 0.31% hits; Potency, µM (series often up to 46.1 µM), without a hit: at the top dose activation, actives largely listed as activators; AID 624171; also: % of control where 0% means no effect; nearly all actives have a fitted effect of over 65% in size
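Reporter line AREc32 (ARE-Fluc), seeded overnight in OPTI-MEM with 5% FBS; compound pin-transferred, 24 hr at 37 deg C, 5% CO2; luminescent read-out.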
S2 tox: viability counter-screen for ATXN expression inhibitors; S2 cells (HEK-293 line with an ATXN2-luciferase reporter) viability, CellTiter-Fluor protease fluorescence, 24 h; Potency, µM (titrated, usually from 56.7 µM), most hits filed as cytotoxic; 400,000 compounds, 0.49% hits; AID 651635; also: nearly all actives have a fitted effect of over 40% in size
ATXN2 expr inh: inhibitors of ATXN2 expression | HEK-293 ATXN2-luciferase reporter, luminescence, 24 h | 360,000 compounds, 0.72% hits | Potency, µM (top dose mostly 57 µM), without a hit: at the top dose activity change, negative = inhibition, usual class: inhibitors; also: % is scaled to controls: 0 for no effect and ±100 for the full control effect; nearly all actives have a fitted effect of over 55% in size
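ATXN2-luciferase reporter cells (luciferase flanked by upstream and downstream ATXN2 gene portions) were treated 24 h at 37 °C with compounds at up to 57 uM. SteadyGlo luminescence gave expression; GF-AFC fluorescence gave viability.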
Starred values were filed as active, the others as inactive; i = inactive; ? = inconclusive; · = no result shown; [ ] = remark or other dose. Sampled rows, rich in hits. Any-hit rate of the full collection: about 2.9%. Calls follow the shape of the dose curve; as a rule, active = well fitted curve in the direction sought with a large enough effect; inconclusive = small, poorly fitted or top-dose-only effect, or another doubt; inactive = no such curve, though single readings can be large; an effect the other way counts as inactive or inconclusive. Potency is read from the fitted curve at half-maximal effect.

SMILES	Nrf2 block	A549 viability	Nrf2 activator	S2 tox	ATXN2 expr inh
N#CC(=C1Nc2ccccc2S1)c1ccnc(OCc2ccc(CN3CCOCC3)cc2)n1	·	·	·	·	0.0137µM*
CCC1=NN(C(=O)c2ccc([N+](=O)[O-])cc2)C(O)(c2ccccc2)C1 (stereo unspecified)	?	?	-0.3%[9.22 µM]	28.2µM*	?
COc1cccc(/C=N/Nc2ccc([N+](=O)[O-])cn2)c1O	?	?	-1.4%	?	8.91µM*
Nc1nc(-c2nn(Cc3ccccc3F)c3ncccc23)nc(N)c1N1CCOCC1	·	·	·	·	-11.4%
COc1ccccc1CNC(=O)C1(c2cccs2)CCOCC1	·	0.1%	0.6%	i	8.2%
COc1ccccc1C1CN(Cc2cccnc2)Cc2ccccc2O1 (stereo unspecified)	·	·	·	i	·
Cc1oc(-c2ccccc2NC(=O)c2ccccc2)nc1CNC(=O)c1cccc(-n2cccn2)c1	·	·	·	i	·
COC(=O)C1=CO[C@@H](O)[C@@H]2C(CO)=CC[C@@H]12	·	·	·	·	-9.8%
COc1ccc(Cl)cc1NC(=O)c1cc(C)no1	6.8%	5.3%	8.91µM*	i	8.8%
COC(=O)C1=C(C)N(c2ccc(C(=O)OC)cc2)C(=O)C1	-13.3%	-7.5%	2.6%	i	-5.0%
O=C(c1ccc(Cl)cc1)N1CCCCC(Sc2nnc(-c3ccc4c(c3)OCO4)o2)C1=O (stereo unspecified)	?	-14.1%	-1.7%	i	2.24µM*
Oc1ccc(/C=C/c2ccnc3ccccc23)cc1	?	?	?	·	45.6%
CCOc1cc(CNCCCN2CCOCC2)cc(Br)c1OCC(=O)Nc1cccc(C(F)(F)F)c1	1.7%	-9.6%	-5.5%	·	22.4µM*
COC(=O)c1scc(C)c1NC(=O)C(Cl)c1ccccc1 (stereo unspecified)	3.5%	2.3%	12.6µM*	i	·
N#CC(=C(O)COC(=O)CCC1CCCCC1)c1nc2ccccc2[nH]1	6.7%	0.3%	0.7%	·	20µM*
C[n+]1ccc(/C=C/c2cccs2)cc1	2.31µM*	8.2µM*	2.0%	i	-7.9%
CS(=O)(=O)Nc1ccc(C(=O)Nc2cccc([N+](=O)[O-])c2)cc1	-15.8%	-5.5%	6.31µM*	i	-2.4%
O=C(Nc1ccc(Cc2ccncc2)cc1)C1CCC(N2C(=O)C3C4C=CC(C5CC45)C3C2=O)CC1 (stereo unspecified)	18.4µM*	?	-0.1%	?	-23.2%
CCN(CC)S(=O)(=O)c1cccc(NC(=O)C2SC(=Nc3ccc(C)cc3C)C(C(=O)NC(C)COC)=C2N)c1 (stereo unspecified)	20.6µM*	?	1.7%	i	-26.1%
CN(C)CCCNC(=S)NCC(c1ccc(Cl)cc1Cl)c1c[nH]c2ccccc12 (stereo unspecified)	-4.3%	9.1%	-2.9%	?	25.1µM*
COc1ccc(C2/C=C\CN(C(=O)Nc3ccc(C(F)(F)F)cc3)CC(=O)N2Cc2ccc(F)cc2)cc1 (stereo unspecified)	23.1µM*	-3.6%	0.0%	?	0.0%
CCN(CC)S(=O)(=O)c1ccc(N2CCN(CCO)CC2)nc1	?	0.2%	-0.2%	i	3.1%
Cc1cc(C)n(C(C)CC(=O)Nc2cccc(C#N)c2)n1 (stereo unspecified)	-19.9%	-5.1%	0.4%	i	-9.2%
NC(=S)n1[nH]c(-c2ccc([N+](=O)[O-])cc2)c(N=Nc2cccc([N+](=O)[O-])c2)c1=O	16.4µM*	?	3.5%[9.22 µM]	?	?
Cc1ccc(C)c(CN2C(=O)c3ccccc3S(=O)c3ccc(C(=O)NCc4ccccc4)cc32)c1 (stereo unspecified)	-5.7%	-13.2%	0.3%	i	1.1%
SMILES	Nrf2 block	A549 viability	Nrf2 activator	S2 tox	ATXN2 expr inh
COc1ccc(S(=O)(=O)N(C)c2ccc(C(=O)N3CCCCC3)cc2)cc1OC	11.6µM*	5.4%	1.8%	i	-15.7%
CC(=O)c1ccc(C(=O)NCc2nc(-c3ccccc3NC(=O)c3cc(C)oc3C)oc2C)cc1	·	·	·	i	·
NC(=O)c1ccc(N2CCN(c3ccc(O)cc3)CC2)c([N+](=O)[O-])c1	18.4µM*	-22.5%	0.6%	i	-4.9%[11.3 µM]
CN1CCN(CC(=O)Nc2ccccc2[N+](=O)[O-])CC1	2.1%	9.2%	0.2%	i	-8.7%
O=C(O)c1ccc(S(=O)(=O)N2CCCc3ccccc32)cc1	0.3%	0.6%	0.4%	i	7.2%
Cc1cc(S(=O)(=O)Nc2cc(C)c(O)c(C)c2)c(C)s1	10.3µM*	-6.0%	?	i	31.5%
CC(C)c1nc2sc3ccccc3c(=O)c2c(=O)n1Cc1ccccc1	25.9µM*	-7.4%	0.5%	i	·
CC(C)c1ccc(OCc2cccc(C(=O)N/N=C/c3cccnc3)c2)cc1	?	-4.4%	-1.3%	i	10.6µM*
N#Cc1nc(Nc2cccc3ccccc23)nc(NC2CCCC2)n1	18.4µM*	-22.6%	·	·	·
CC(=O)c1sc(C(C)(C)C)cc1NC(=O)/C=C/C(=O)O	-19.5%	-0.6%	15.8µM*	i	?
CCC(C)(C)NC(=O)C(c1ccc(OC)cc1)N(C(=O)CCC(=O)Nc1cc(C)on1)c1cccc(F)c1 (stereo unspecified)	5.8µM*	?	-0.2%	i	-31.1%
CCn1c(SCC(=O)N/N=C/c2ccc(OC)c(OC)c2)nc2ccccc21	-9.4%	3.2%	2.7%	i	5.5%
Cc1c(Cl)cccc1NC(=O)C(C)n1c(=O)cc(C)c2c(C)nn(-c3ccccc3)c21 (stereo unspecified)	24.1%	1.2%	-0.6%	?	3.3%
CN(C)c1nc2cc3c(cc2cc1CN(CC1CCCO1)C(=O)/C=C/c1cccs1)OCO3 (stereo unspecified)	·	·	·	i	·
COc1cc2c(cc1OC)CN(CCc1ccc(NC(=O)c3cc(OC)c(OC)cc3NC(=O)c3cnc4ccccc4c3)cc1)CC2	·	·	·	·	-26.1%
CCc1ccc(NC(=O)C2CCN(S(=O)(=O)c3ccc4c(c3)CC(C)N4C(C)=O)CC2)cc1 (stereo unspecified)	16.4µM*	-1.3%	2.3%	?	12.6µM*
CCc1ccc(NC(=O)CSC2=Nc3ccccc3C3=NC(CC(=O)NCc4ccc5c(c4)OCO5)C(=O)N23)cc1 (stereo unspecified)	·	-12.4%	4.7%	25.1µM*	7.8%
COC(=O)c1c(NC(=O)c2ccccc2)sc(C(N)=O)c1C	?	-5.7%	1µM*	i	-4.2%

Bioassay records: PubChem, National Center for Advancing Translational Sciences (NCATS)
